From PubChem BioAssay (NCI) come the findings set out here.

This is part of a sample that, as a whole, favours compounds with a hit. Of some 83,000 tested, about 20% had one in any assay.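 48-hour exposure, single concentration, 96-well plates; percent growth endpoint where 0 means no net growth. Active: below 10.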 Values without a mark were called inactive. Calls of active or inactive are those of the source.

Holding throughout (test): NCI-60 one-dose screen, 48 h (100 = growth as untreated, 0 = no growth, -100 = all killed)
Common to all, as to settings: 10 µM unless noted

For experiment [1], the system named is DU-145 prostate.
The subject of experiment [2] is K-562 leukemia.
Experiment [3] concerns MALME-3M melanoma.
The test system of experiment [4] is MDA-MB-231 breast.
In experiment [5] the test system is RXF 393 renal.
Experiment [6] relates to SF-268 CNS.
The subject of experiment [7] is SF-295 CNS.
Experiment [8] has as its system SF-539 CNS.
Experiment [9] deals with UACC-257 melanoma.
The subject of experiment [10] is M14 melanoma.
In experiment [11] the test system is HCT-15 colon.
Experiment [12] relates to HT29 colon.
Experiment [13] has as its system SNB-19 CNS.
In experiment [14] the test system is U251 CNS.
Experiment [15] relates to PC-3 prostate.
For experiment [16], the system named is SK-MEL-5 melanoma.
In experiment [17] the test system is UACC-62 melanoma.
The subject of experiment [18] is LOX IMVI melanoma.
The test system of experiment [19] is SK-MEL-28 melanoma.

For `CCOC(=O)c1cnc2cc(Cl)c(F)cc2c1Nc1cccc(NS(C)(=O)=O)c1`, the growth in experiment [1] was 101%; in [2], 91.4%; in [3] it was 112%; in [4], 80.6%; in [5], 89.3%; in experiment [6], 90.1%. In addition, the growth in experiment [7] was 93.7%; in experiment [8] it was 89.2%; in experiment [9] it was 118%; in experiment [10], 113%; in [11], 89.3%; in [12] it was 122%. Moreover, the growth in [13] is 93.9%; in experiment [14], 106%; in experiment [15] it was 101%; in [16] it was 98.3%; in experiment [17], 87.8%; in experiment [18], 91.2%. In addition, the growth in [19] is 114%.

On to `Nc1c(C(=O)Nc2cccc3c2OCCO3)sc2nc3c(cc12)C(=O)CCC3`, for which the growth in experiment [1] was 22.2%; in [2] it was 13.7%; in [3], 56.8%; in experiment [4], 14.7%; in experiment [5], -18.5% (active); in experiment [6], 60.7%. In addition, the growth in experiment [7] is 21.9%; in [8] it was -26.3% (active); in [9], 90.6%; in [10], 33.6%; in experiment [11], 30.1%; in experiment [12], 13.5%. The growth in experiment [13] was 33.3%; in experiment [14], 33%; in experiment [15] it was 33.9%; in [16], 24%; in experiment [17], 23.5%; in experiment [18] it was 41.8%. Besides, the growth in [19] is 60%.

As for `CCCCCCCCCCCCNC(=O)[C@H]1CSC(c2ccc(OC)c(F)c2)N1` (some centres not stated), the growth in experiment [1] is -87.6% (active); in experiment [2] it was -52.7% (active); in [3], -92.3% (active); in [4] it was -88.3% (active); in [5], -96.1% (active); in experiment [6], -69.2% (active). Besides, the growth is -88.4% (active) in experiment [7]; -94.3% (active) in experiment [8]; -94.1% (active) in experiment [9]; -89.6% (active) in experiment [10]; -82.3% (active) in experiment [11]; -83.1% (active) in experiment [12]. Also, the growth in experiment [13] is -92.6% (active); in experiment [14], -93.4% (active); in experiment [15], -93.8% (active); in experiment [16] it was -98.1% (active); in [17] it was -95% (active); in experiment [18] it was -89.6% (active). Besides, the growth in experiment [19] is -92.6% (active).

Turning to `CC[C@]12C=CCN3CC[C@@]4(c5ccc(OC)cc5N(C)[C@H]4[C@@](O)(C(=O)OC)[C@@H]1OC(=O)CCC(=O)N[C@@H](Cc1c[nH]c4ccccc14)C(=O)OC)[C@@H]32`, the growth in [1] is 99.4%; in experiment [2], 85.7%; in experiment [3] it was 57.2%; in experiment [4], 67.6%; in [5] it was 15.5%; in experiment [6] it was 85.5%. In addition, the growth in experiment [7] is 99.3%; in [8], 102%; in experiment [9] it was 67%; in experiment [10] it was 97.3%; in experiment [11], 97.2%; in experiment [12] it was 89.1%. Further, the growth was 96.3% in experiment [13]; 99.3% in experiment [14]; 80.5% in [15]; 90.4% in experiment [16]; 92% in [17]; 84.1% in experiment [18]. For the same molecule, the growth in experiment [19] is 37.6%.

As for `COc1cc2c(=O)n(CC3CCCCC3)c3c4cc[nH]c4ncc3c2cc1OC`, the growth in experiment [1] was 50.3%; in experiment [2], 5.36% (active); in experiment [3], 65.9%; in [4], 25.5%; in [5] it was -4.27% (active); in [6] it was 28.8%. In addition, the growth is 42.9% in experiment [7]; -7.56% (active) in experiment [8]; 84.9% in experiment [9]; 49.2% in [10]; 32.1% in experiment [11]; 32% in experiment [12]. In addition, the growth in experiment [13] was 57.5%; in experiment [14] it was 30.3%; in experiment [15], 43.4%; in [16], 39.3%; in experiment [17], 74.4%; in experiment [18], 12.3%. Moreover, the growth in experiment [19] was 77.8%.

As for `C/C(Cc1ccc(Cl)cc1)=C(\c1ccc(OCCN2CCCCCC2)cc1)c1ccc(OC(=O)Cc2ccccc2)cc1`, the growth is 75.9% in experiment [1]; 1.27% (active) in experiment [2]; 69.5% in experiment [3]; 82.4% in experiment [4]; 53.6% in [5]; 60.2% in experiment [6]. For the same molecule, the growth in experiment [7] is 90.4%; in experiment [8], 81.5%; in experiment [9] it was 89.3%; in [10] it was 21.8%; in experiment [11] it was 32.6%; in experiment [12] it was 9.8% (active). Besides, the growth in experiment [13] is 74.4%; in [14], 42.5%; in experiment [15] it was 54.2%; in [16], 84.1%; in [17], 75.1%; in experiment [18], 78.3%. The growth in [19] was 71.3%.

For the molecule `COc1cc(NCCCCN=C(N)NC(N)=NC(C)C)c2ncccc2c1`, the growth in [1] is 127%; in experiment [2], 39.1%; in [3], -2.65% (active); in experiment [4], 21.3%; in experiment [5], 154%; in experiment [6] it was 54.1%. For the same molecule, the growth in experiment [7] was 113%; in experiment [8], 78.1%; in experiment [9], 25.2%; in [10] it was 92.4%; in experiment [11], 122%; in experiment [12], 53.9%. In addition, the growth in experiment [13] was 55.9%; in [14], 50%; in [15] it was 22.9%; in [16], 17%; in experiment [17], 77%; in experiment [18], 46.6%. In addition, the growth in experiment [19] is 86.4%.

Consider `CN1CCN(Cc2ccc(NC(=O)c3cncc(C#Cc4cncc5nccnc45)c3)cc2C(F)(F)F)CC1`, for which the growth in experiment [1] is 47.7%; in experiment [2] it was 10.4%; in [3], -17.7% (active); in experiment [4] it was 26.9%; in experiment [5] it was 28.1%; in [6], 58.9%. Moreover, the growth is 70.7% in experiment [7]; 26.9% in experiment [8]; 35.5% in experiment [9]; 9.82% (active) in [10]; 40.6% in experiment [11]; 22.7% in experiment [12]. Moreover, the growth in [13] is 92.1%; in [14] it was 76.3%; in experiment [15], 67.6%; in [16] it was 41.9%; in experiment [17] it was 16.6%; in experiment [18], -7.67% (active). Besides, the growth in experiment [19] was 13.3%.
